Measurements as given in publication PMC12618258.

Assays:
Assay in all cases: cross-link between two proteins; cross-linking mass spectrometry
[1] = biological target: Large ribosomal subunit protein eL24 (UniProt P83731)
[2] = biological target: Large ribosomal subunit protein eL38 (UniProt P63173)
[3] = biological target: Large ribosomal subunit protein eL30 (UniProt P62888)
[4] = biological target: Large ribosomal subunit protein eL6 (UniProt Q02878)
[5] = biological target: Large ribosomal subunit protein uL3 (UniProt P39023)

Large ribosomal subunit protein eL22, P35268
listed as a hit [1]: yes | listed as a hit [2]: yes

Large ribosomal subunit protein eL31, P62899
listed as a hit [1]: yes

Small ribosomal subunit protein uS4, P46781
listed as a hit [3]: yes

Small ribosomal subunit protein uS5, P15880
listed as a hit [4]: yes

Large ribosomal subunit protein eL13, P26373
listed as a hit [5]: yes
